Data from article PMC4336329 (PLoS ONE, 2015).
The campaign covered roughly 310,000 compounds. About 14,000 (4.5%) showed an effect of 50% or more. Effects have a minus sign here. The list comes from a sample in which strong results are over-represented; it also holds similar structures and randomly drawn compounds.
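Note: peak tail current of the secondary pulse compared with the same well before compound.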

The compounds below were run against human ether-à-go-go-related gene (hERG) potassium channel (human, UniProt Q12809) (assay: primary screen, population patch clamp on CHO cells stably expressing hERG; higher = less effect of the substance).
Chain of human ether-à-go-go-related gene (hERG) potassium channel (Q12809 whole entry, looked up): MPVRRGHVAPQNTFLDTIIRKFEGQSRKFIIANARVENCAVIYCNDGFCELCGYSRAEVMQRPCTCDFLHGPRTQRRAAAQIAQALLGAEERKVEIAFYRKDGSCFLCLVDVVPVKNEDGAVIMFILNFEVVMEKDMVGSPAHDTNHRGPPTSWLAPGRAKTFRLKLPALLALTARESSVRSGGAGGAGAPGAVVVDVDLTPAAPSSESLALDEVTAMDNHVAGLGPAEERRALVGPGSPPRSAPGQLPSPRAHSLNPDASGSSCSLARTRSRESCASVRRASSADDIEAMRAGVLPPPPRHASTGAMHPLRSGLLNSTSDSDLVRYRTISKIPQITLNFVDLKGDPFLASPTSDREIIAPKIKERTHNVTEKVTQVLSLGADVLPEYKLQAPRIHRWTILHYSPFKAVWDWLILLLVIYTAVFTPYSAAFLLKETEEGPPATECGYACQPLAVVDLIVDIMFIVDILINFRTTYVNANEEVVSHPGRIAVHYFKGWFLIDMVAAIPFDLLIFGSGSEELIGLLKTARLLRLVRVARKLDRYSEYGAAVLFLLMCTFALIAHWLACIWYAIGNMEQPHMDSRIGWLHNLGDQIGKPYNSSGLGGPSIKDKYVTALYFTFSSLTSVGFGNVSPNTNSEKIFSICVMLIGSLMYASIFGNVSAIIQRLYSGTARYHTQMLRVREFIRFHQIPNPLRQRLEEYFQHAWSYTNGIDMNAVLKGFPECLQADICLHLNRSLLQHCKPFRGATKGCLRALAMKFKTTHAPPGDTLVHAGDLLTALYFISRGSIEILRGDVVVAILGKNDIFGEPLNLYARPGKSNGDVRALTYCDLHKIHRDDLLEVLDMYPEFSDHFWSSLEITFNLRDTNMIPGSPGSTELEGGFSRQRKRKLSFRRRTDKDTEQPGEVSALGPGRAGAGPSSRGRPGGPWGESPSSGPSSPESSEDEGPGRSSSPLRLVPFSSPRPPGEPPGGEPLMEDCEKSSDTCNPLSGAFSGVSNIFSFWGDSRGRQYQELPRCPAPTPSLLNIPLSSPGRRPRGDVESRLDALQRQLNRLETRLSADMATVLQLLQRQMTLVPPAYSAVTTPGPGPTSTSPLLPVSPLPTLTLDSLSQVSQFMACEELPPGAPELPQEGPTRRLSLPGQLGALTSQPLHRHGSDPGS
For `CC(NS(=O)(=O)c1ccc(F)cc1)C(=O)Nc1ccc2c(c1)OCCO2` (stereo not shown), the “hERG current change (%, negative = inhibition) at 10uM” value was 13.2%.
In the case of `COc1ccc(N2CCN(C(CNC(=O)c3ccc4c(c3)OCO4)c3cccnc3)CC2)cc1` (stereo not shown), the “hERG current change (%, negative = inhibition) at 10uM” value is reported as -16.2%.
With `COC(=O)c1ccccc1NC(=O)CN1CCCCCC1` the “hERG current change (%, negative = inhibition) at 10uM” value was 8%.
For `COC(=O)CCc1nc2c(C#N)c(-c3ccc(Cl)cc3)ccn2n1`, the “hERG current change (%, negative = inhibition) at 10uM” value was -2.07%.
With `CCCNC(=O)N1CCC(Cc2ccccc2)CC1` the “hERG current change (%, negative = inhibition) at 10uM” value was 16.6%.
With `CCNC(=O)/C(=C/c1cccc([N+](=O)[O-])c1)NC(=O)c1ccc(C)cc1` the “hERG current change (%, negative = inhibition) at 10uM” value was -58.1%.
For `COc1ccccc1NC(=O)COn1nnc2ccc(S(=O)(=O)N3CCOCC3)cc21`, the “hERG current change (%, negative = inhibition) at 10uM” value was 4.92%.
With `CC(=O)N1c2ccc(S(=O)(=O)NCCC(=O)NCCc3cccc(C)c3)cc2CC1C` (stereo not shown) the “hERG current change (%, negative = inhibition) at 10uM” value was -4.31%.
In the case of `CCOc1ccc(Nc2nc(N)nc(CCl)n2)cc1`, the “hERG current change (%, negative = inhibition) at 10uM” value is reported as -8.2%.
In the case of `CCOc1ccc(S(=O)(=O)N2CCC(C(=O)NC3CCCCC3)CC2)cc1`, the “hERG current change (%, negative = inhibition) at 10uM” value is reported as 18.3%.
In the case of `CCOC(=O)Nc1ccc2c(c1)N(C(=O)CN1CCN(C)CC1)c1ccccc1S2.Cl`, the “hERG current change (%, negative = inhibition) at 10uM” value is reported as -64.4%.
`CCOn1c(=O)c(-c2ccc(Br)cc2)[n+]([O-])c2ccccc21` was tested, and the “hERG current change (%, negative = inhibition) at 10uM” value was 13.6%.
For `NC(=O)c1ccccc1N=Cc1cccnc1`, the “hERG current change (%, negative = inhibition) at 10uM” value was -21%.
`CCC(CC)C(=O)NCCc1cc2c(C)ccc(C)c2[nH]c1=O` was tested, and the “hERG current change (%, negative = inhibition) at 10uM” value was 2.39%.
For `O=C(Nc1cc(Cl)ccc1N1CCCC1)C1=NN(c2ccccc2)C(=O)CC1`, the “hERG current change (%, negative = inhibition) at 10uM” value was -16.9%.
In the case of `N#Cc1c(N)n(-c2ccc(O)cc2)c2nc3ccccc3nc12`, the “hERG current change (%, negative = inhibition) at 10uM” value is reported as 8.96%.
In the case of `c1ccc(CCc2nn3c(-c4ccncc4)nnc3s2)cc1`, the “hERG current change (%, negative = inhibition) at 10uM” value is reported as -53.9%.
For `O=C(NCCN1CCCCC1)c1ccc(Oc2cc(Cl)cc(Cl)c2)o1`, the “hERG current change (%, negative = inhibition) at 10uM” value was -54.8%.
For `COC(=O)N/N=C/c1cc(Cl)cc(Cl)c1OCc1ccc(F)cc1`, the “hERG current change (%, negative = inhibition) at 10uM” value was 3.82%.
With `O=C(CN1CCN(c2ccccc2)CC1)Nc1cccc([N+](=O)[O-])c1` the “hERG current change (%, negative = inhibition) at 10uM” value was 2.69%.
`COc1ccc(Cn2c(=O)[nH]c3cc(C(=O)N4CCN(c5ccc(OC)cc5)CC4)ccc3c2=O)cc1` was tested, and the “hERG current change (%, negative = inhibition) at 10uM” value was 10.1%.
`Cc1cccc(-c2cc(C(=O)Nc3cccnc3)c3ccccc3n2)c1` was tested, and the “hERG current change (%, negative = inhibition) at 10uM” value was -21.2%.
`Clc1ccc(SCCOCCN2CCCCCC2)cc1.O=C(O)C(=O)O` was tested, and the “hERG current change (%, negative = inhibition) at 10uM” value was -73.3%.
`O=C(NCCCn1ccnc1)/C(=C\c1cccs1)NC(=O)c1ccccc1` was tested, and the “hERG current change (%, negative = inhibition) at 10uM” value was -69%.
With `O=C(NCc1ccc(Cl)cc1)C(=O)NCC1OCCN1C(=O)c1cccs1` (stereo not shown) the “hERG current change (%, negative = inhibition) at 10uM” value was -7.77%.
`COc1ccc(C(=O)N2CCN(C(=O)c3cc(OC)c(OC)c(OC)c3)CC2)cc1` was tested, and the “hERG current change (%, negative = inhibition) at 10uM” value was -17.4%.
For `Cc1nc(C)c(-c2csc(Nc3ccc(F)cc3)n2)s1`, the “hERG current change (%, negative = inhibition) at 10uM” value was -25.1%.
With `C=CCN(CC=C)c1nc2ccccc2nc1C(C#N)C(=O)OCCOC` (stereo not shown) the “hERG current change (%, negative = inhibition) at 10uM” value was -29.8%.
With `C=CCn1c(SCC(=O)N2CCOCC2)nc2sc3c(c2c1=O)CCCC3` the “hERG current change (%, negative = inhibition) at 10uM” value was -53.9%.
For `CCS(=O)(=O)N1CCCC(C(=O)c2ccc(OC)cc2C)C1` (stereo not shown), the “hERG current change (%, negative = inhibition) at 10uM” value was 28.9%.
With `COC(=O)CSc1nnc(CNS(=O)(=O)c2ccc(C)cc2)n1C` the “hERG current change (%, negative = inhibition) at 10uM” value was 1.97%.
In the case of `COc1ccc(-c2noc(=O)n2Cc2ccccc2Cl)cc1`, the “hERG current change (%, negative = inhibition) at 10uM” value is reported as -8.73%.
With `O=[N+]([O-])c1cccc(S(=O)(=O)N2CCC(c3nc(-c4ccncc4)no3)CC2)c1` the “hERG current change (%, negative = inhibition) at 10uM” value was 1.54%.
`CCCNC(=O)C(=O)N/N=C/c1ccc(OCc2ccccc2)cc1` was tested, and the “hERG current change (%, negative = inhibition) at 10uM” value was 26.9%.
For `Clc1ccc(C[n+]2cc(-c3ccccc3)n3c2CCCCC3)c(Cl)c1.[Br-]`, the “hERG current change (%, negative = inhibition) at 10uM” value was -74.4%.
For `COc1cc(C(=O)N[C@@H](Cc2c[nH]c3ccccc23)C(=O)O)cc(OC)c1OC`, the “hERG current change (%, negative = inhibition) at 10uM” value was -53.1%.
With `Cc1cc(=O)oc2cc(OCC(=O)OCc3nnc(-c4ccccc4)o3)ccc12` the “hERG current change (%, negative = inhibition) at 10uM” value was 14.3%.
In the case of `CCCCC(=O)N1CCN(c2nc3ccc(OCC)cc3s2)CC1`, the “hERG current change (%, negative = inhibition) at 10uM” value is reported as -35.5%.
`CCC(=O)Nc1cccc(C(=O)/C=C/c2ccc(F)cc2)c1` was tested, and the “hERG current change (%, negative = inhibition) at 10uM” value was -69.1%.
In the case of `CC(=O)c1c(C)[nH]c(C(=O)Nc2nc(-c3ccc(-c4ccccc4)cc3)cs2)c1C`, the “hERG current change (%, negative = inhibition) at 10uM” value is reported as 19.3%.
`COC(=O)c1ccc(Cn2nc(C)c(Cl)c2C)o1` was tested, and the “hERG current change (%, negative = inhibition) at 10uM” value was 8.75%.
With `O=C(Nc1cccc(Cl)c1)N1CCOCC1` the “hERG current change (%, negative = inhibition) at 10uM” value was 20%.
For `N#C/C(=C\c1cccnc1)C(=O)Nc1ccccc1`, the “hERG current change (%, negative = inhibition) at 10uM” value was 4.04%.
For `CCCn1nnc(NC(=O)c2cccc(OCC(C)C)c2)n1`, the “hERG current change (%, negative = inhibition) at 10uM” value was -3.93%.
For `Cc1ccsc1/C=N/NC(=O)CN1CCN(Cc2ccccc2)CC1`, the “hERG current change (%, negative = inhibition) at 10uM” value was -8.1%.
With `COc1ccc(CNC(=S)NCc2ccc(F)cc2)cc1` the “hERG current change (%, negative = inhibition) at 10uM” value was -23.5%.
For `Cc1cc(N2C(=O)C(O)=C(C(=O)c3ccco3)C2c2ccc(Cl)cc2)no1` (stereo not shown), the “hERG current change (%, negative = inhibition) at 10uM” value was -6.77%.
`CC1Cc2ccccc2N1C(=O)CSc1nnc(N)s1` (stereo not shown) was tested, and the “hERG current change (%, negative = inhibition) at 10uM” value was 13%.
With `COc1cccc(CNC(=O)CCC2CCCN(Cc3ccc4c(c3)CCO4)C2)c1` (stereo not shown) the “hERG current change (%, negative = inhibition) at 10uM” value was -33.6%.
For `O=[N+]([O-])c1ccccc1/C=N/NC1=NCCN1`, the “hERG current change (%, negative = inhibition) at 10uM” value was 7.6%.
With `CCOc1ccc(C(=O)C2CCN(CC(=O)Nc3nccs3)CC2)cc1` the “hERG current change (%, negative = inhibition) at 10uM” value was -68.3%.
With `CCc1ccc(OCCSc2nc3ccccc3n2CC(=O)O)cc1` the “hERG current change (%, negative = inhibition) at 10uM” value was 3.37%.
In the case of `COc1ccc(/C=N/NC(=O)C(C)n2nnc3ccccc32)cc1OC` (stereo not shown), the “hERG current change (%, negative = inhibition) at 10uM” value is reported as 2.4%.
For `CN(C)CCN(C(=O)c1ccc2ccccc2c1)c1nc2ccc(Br)cc2s1.Cl`, the “hERG current change (%, negative = inhibition) at 10uM” value was 13.2%.
`O=C(c1cc([N+](=O)[O-])cc([N+](=O)[O-])c1)N1CCN(C(=O)c2ccco2)CC1` was tested, and the “hERG current change (%, negative = inhibition) at 10uM” value was -65.3%.
In the case of `CC(C)[C@H](NC(=O)c1ccco1)C(=O)OCC(=O)N1CC(=O)Nc2ccccc21`, the “hERG current change (%, negative = inhibition) at 10uM” value is reported as 13.3%.
In the case of `COc1ccc(N(C(=O)c2ccco2)C(C(=O)NC2CCCC2)c2cccs2)cc1OC` (stereo not shown), the “hERG current change (%, negative = inhibition) at 10uM” value is reported as 1.89%.
In the case of `O=S(=O)(c1ccc(NC(=S)Nc2ccc3c(c2)OCO3)cc1)N1CCOCC1`, the “hERG current change (%, negative = inhibition) at 10uM” value is reported as 13.1%.
